About 83,000 compounds went through this panel and 20% of them were active in at least one assay; those are over-represented in the sample as a whole.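 Step 1: grow cells in 96-well plates. Step 2: add test compound at a single concentration. Step 3: incubate 48 h. Step 4: record percent growth.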 Unmarked numbers belong to inactive results. The source made the active and inactive calls. The calls were made as follows: active = growth percent below 10; inactive = the rest.

The first test has as its system CAKI-1 renal. Kind of test: NCI-60 one-dose screen, 48 h (100 = growth as untreated, 0 = no growth, -100 = all killed). The following applies: 10 µM unless noted.
As to `COc1ccc(-c2cc(Cc3cccs3)c(=O)n(Cn3cncn3)n2)cc1`, the growth is 98.3%.

For the compound `CC1=CSC2=NCCN12`, the growth was 93.5%.

Turning to `Cc1ccc(NC(=O)Nc2ccc(-c3cccnc3)cc2N2CCC(CO)CC2)cc1`, the growth was 42.2%.

Consider `COc1ccc2c(c1)C(=O)c1c-2c(OCCCN(C)C)nc2cc(Br)ccc12`, for which the growth is 69.6%.

In the case of `CCC(CC)NCCCCCNc1cc(OC)cc2cccnc12`, the growth was 97.2%.

Turning to `COc1cc(C2C=C(c3ccc(C)cc3)Nc3nc(SC)[nH]c(=O)c32)ccc1Oc1ccnc2cc(Cl)ccc12` (centres undefined), the growth is 67.8%.

With `O=c1[nH]c(=O)n(C2CC(O)C(CO)O2)cc1C(F)(F)F` (centres undefined), the growth is 66.2%.

Turning to `Nc1nc(Cl)c2[nH]cnc2n1`, the growth was 89.4%.

Take `OC(CCC(O)(c1ccccc1)c1ccccc1)(c1ccccc1)c1ccccc1`: the growth was 44.4%.

On to `C[C@]12C[C@H](O)[C@H]3[C@@H](CCC4=CC(=O)CC[C@@]43C)[C@@H]1CC[C@@H]2C(=O)CO`, for which the growth was 101%.

Regarding `COC(=O)[C@]12CC[C@@H](C)[C@H](C)[C@@H]1C1=CC[C@@H]3[C@@]4(C)C=C(O)C(=O)[C@@]5(C)COC(=C54)C[C@@]3(C)[C@]1(C)CC2`, the growth is -45.7% (active).

Consider `C=C(C)[C@@H]1C/C=C(/C=O)CC[C@@H]2O[C@@]2(C)CC/C=C(\C)CC1`, for which the growth was 8.5% (active).

In the case of `CCCOc1ccc2c(c1)CC[C@@H]1[C@@H]2CC[C@@]2(C)[C@H]1CC[C@]2(C)O`, the growth was 62.3%.

Take `C/C(=N\N1CC(=O)NC1=O)c1ccc([N+](=O)[O-])o1`: the growth was 109%.

Regarding `CCC1=C(c2ccc(OC)cc2)C(C)(C)Oc2cc(O)c(CN3CCCC3)cc21`, the growth was 83.2%.

Take `COc1ccc(Cn2cc3c(c2-c2ccccc2)CCc2cncnc2-3)cc1`: the growth is 36.2%.

For the compound `CCC(CCC(C)C1CCC2C3CC=C4CC(O)CCC4(C)C3CCC12C)C(C)C` (centres undefined) (tested in a mixture with another compound), the growth was 108%.

On to `COc1cc(OC)c2sc(-c3ccc(-n4cncc4-c4ccc(N)cc4)cc3)nc2c1`, for which the growth is 76.4%.

As for `CCn1c2c(c3ccccc31)SC1c3cccn3CCN1C2=S` (centres undefined), the growth was 88.3%.

As to `COc1ccc(CCN2CCCN3C2=Nc2ccccc2S3(=O)=O)cc1`, the growth is 46.5%.

For the compound `O=C(Nc1ncc([N+](=O)[O-])s1)c1cccc([N+](=O)[O-])c1`, the growth was 40.4%.

Regarding `N#Cc1cnc2cc(OC[C@H](O)CO)c(NC(=O)CC3CSSC3)cc2c1Nc1ccc(OCc2cccc(F)c2)c(Cl)c1`, the growth is 70.1%.

Regarding `O=C(CSCC(=O)N/N=C/c1ccccc1O)N/N=C\c1ccccc1O`, the growth was 11.4%.

Take `CC(C)(C)c1ccc(S(=O)(=O)O)s1`: the growth was -3.29% (active).

Turning to `CSC1=Nc2c(c(C)c(-c3ccccc3)n2CCCN2CCCCC2)C2=NC(=O)C[C@H](C)N12`, the growth was 66.9%.

As for `CC(=O)Oc1ccc(C23c4ccccc4C2(OC(C)=O)c2cc(OC(C)=O)ccc23)cc1` (centres undefined), the growth was 85.2%.

`COc1ccc2c(c1)C(=O)c1c-2c(OCCN(C)C)nc2cc(OC)ccc12`: the growth is 9.1% (active).

Regarding `O=C1NCN(CCO)CN1`, the growth is 92.8%.

Regarding `CC(=O)NCCSC(=O)C(=O)SCCNC(C)=O`, the growth is 105%.

Turning to `CCc1[nH]nc(-c2ccc(OC)cc2)c1-c1ccccc1OCCN(CC)CC`, the growth is 89%.

Consider `Cc1cc(NC(=O)Nc2cccc3ccccc23)no1`, for which the growth was 104%.

As for `NC(=O)c1ccccc1NC(=O)c1ccccc1Cl`, the growth is 98.3%.

Consider `CCCCCCCC/C=C\CCCCCCCCOc1ccccc1CC(=O)NCC[N+]1(C)CCCC1`, for which the growth was 97.4%.

For `c1ccc(-n2nnnc2-c2cccc3ccccc23)cc1`, the growth is 21.8%.

Regarding `O=C1c2ccccc2C(=O)c2c1cccc2-n1nnc2ccccc21`, the growth is 105%.

Take `CCC(O)C(C)(C)C` (centres undefined): the growth is 94.3%.

In the case of `Clc1ccc([C@@H]2C[C@@H]3Cc4cc(Br)c5ccccc5c4N2O3)c(Cl)c1`, the growth is 73.6%.

A further test concerns A498 renal. The test is described as above. The following applies: 10 µM unless noted.
For `COc1ccc(-c2cc(Cc3cccs3)c(=O)n(Cn3cncn3)n2)cc1`, the growth was 83.5%.

In the case of `CC1=CSC2=NCCN12`, the growth is 118%.

`Cc1ccc(NC(=O)Nc2ccc(-c3cccnc3)cc2N2CCC(CO)CC2)cc1`: the growth is -36.2% (active).

Consider `COc1ccc2c(c1)C(=O)c1c-2c(OCCCN(C)C)nc2cc(Br)ccc12`, for which the growth was 76.3%.

With `CCC(CC)NCCCCCNc1cc(OC)cc2cccnc12`, the growth was 72.7%.

On to `COc1cc(C2C=C(c3ccc(C)cc3)Nc3nc(SC)[nH]c(=O)c32)ccc1Oc1ccnc2cc(Cl)ccc12` (centres undefined), for which the growth is 71.7%.

With `O=c1[nH]c(=O)n(C2CC(O)C(CO)O2)cc1C(F)(F)F` (centres undefined), the growth was 42.3%.

For `Nc1nc(Cl)c2[nH]cnc2n1`, the growth was 95.1%.

In the case of `OC(CCC(O)(c1ccccc1)c1ccccc1)(c1ccccc1)c1ccccc1`, the growth was 60.2%.

As to `C[C@]12C[C@H](O)[C@H]3[C@@H](CCC4=CC(=O)CC[C@@]43C)[C@@H]1CC[C@@H]2C(=O)CO`, the growth is 43.5%.

Take `COC(=O)[C@]12CC[C@@H](C)[C@H](C)[C@@H]1C1=CC[C@@H]3[C@@]4(C)C=C(O)C(=O)[C@@]5(C)COC(=C54)C[C@@]3(C)[C@]1(C)CC2`: the growth was -78% (active).

`C=C(C)[C@@H]1C/C=C(/C=O)CC[C@@H]2O[C@@]2(C)CC/C=C(\C)CC1`: the growth is 124%.

`CCCOc1ccc2c(c1)CC[C@@H]1[C@@H]2CC[C@@]2(C)[C@H]1CC[C@]2(C)O`: the growth was 114%.

As for `C/C(=N\N1CC(=O)NC1=O)c1ccc([N+](=O)[O-])o1`, the growth was 76.7%.

With `CCC1=C(c2ccc(OC)cc2)C(C)(C)Oc2cc(O)c(CN3CCCC3)cc21`, the growth was 59.5%.

For the compound `COc1ccc(Cn2cc3c(c2-c2ccccc2)CCc2cncnc2-3)cc1`, the growth is 45.8%.

For the compound `CCC(CCC(C)C1CCC2C3CC=C4CC(O)CCC4(C)C3CCC12C)C(C)C` (centres undefined) (tested in a mixture with another compound), the growth is 104%.

`COc1cc(OC)c2sc(-c3ccc(-n4cncc4-c4ccc(N)cc4)cc3)nc2c1`: the growth was -3.9% (active).

Take `CCn1c2c(c3ccccc31)SC1c3cccn3CCN1C2=S` (centres undefined): the growth is 115%.

As for `COc1ccc(CCN2CCCN3C2=Nc2ccccc2S3(=O)=O)cc1`, the growth was 0.819% (active).

As for `O=C(Nc1ncc([N+](=O)[O-])s1)c1cccc([N+](=O)[O-])c1`, the growth is 5.48% (active).

On to `N#Cc1cnc2cc(OC[C@H](O)CO)c(NC(=O)CC3CSSC3)cc2c1Nc1ccc(OCc2cccc(F)c2)c(Cl)c1`, for which the growth was -71.5% (active).

As to `O=C(CSCC(=O)N/N=C/c1ccccc1O)N/N=C\c1ccccc1O`, the growth was 99.1%.

As for `CC(C)(C)c1ccc(S(=O)(=O)O)s1`, the growth was 95.4%.

With `CSC1=Nc2c(c(C)c(-c3ccccc3)n2CCCN2CCCCC2)C2=NC(=O)C[C@H](C)N12`, the growth was 80.8%.

As to `CC(=O)Oc1ccc(C23c4ccccc4C2(OC(C)=O)c2cc(OC(C)=O)ccc23)cc1` (centres undefined), the growth is 114%.

With `COc1ccc2c(c1)C(=O)c1c-2c(OCCN(C)C)nc2cc(OC)ccc12`, the growth is 38.4%.

Regarding `O=C1NCN(CCO)CN1`, the growth is 106%.

For `CC(=O)NCCSC(=O)C(=O)SCCNC(C)=O`, the growth is 104%.

As to `CCc1[nH]nc(-c2ccc(OC)cc2)c1-c1ccccc1OCCN(CC)CC`, the growth was 80.7%.

Consider `Cc1cc(NC(=O)Nc2cccc3ccccc23)no1`, for which the growth is 126%.

`NC(=O)c1ccccc1NC(=O)c1ccccc1Cl`: the growth is 98.3%.

For `CCCCCCCC/C=C\CCCCCCCCOc1ccccc1CC(=O)NCC[N+]1(C)CCCC1`, the growth is 93.2%.

Regarding `c1ccc(-n2nnnc2-c2cccc3ccccc23)cc1`, the growth is 32.6%.

Take `O=C1c2ccccc2C(=O)c2c1cccc2-n1nnc2ccccc21`: the growth was 88.4%.

For the compound `CCC(O)C(C)(C)C` (centres undefined), the growth was 96.3%.

On to `Clc1ccc([C@@H]2C[C@@H]3Cc4cc(Br)c5ccccc5c4N2O3)c(Cl)c1`, for which the growth is 87%.

(Values after PubChem BioAssay (NCI).)
